Among the data in PubChem BioAssay AID778 (Sanford-Burnham Center for Chemical Genomics, 2007) are inhibition values, retold here.

About 20,000 (21%) of roughly 96,000 compounds were called active.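 The calls were made as follows: active = CYP2C19 inhibition above a set limit at 5 µM in the primary screen (cut at about 50% in these data); inactive = the rest.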 The list is a sample of the results.

One may read the inhibition as the relative decrease from the control value, in per cent.

Cytochrome P450 2C19 (Homo sapiens), sequence (P33261 whole entry, looked up): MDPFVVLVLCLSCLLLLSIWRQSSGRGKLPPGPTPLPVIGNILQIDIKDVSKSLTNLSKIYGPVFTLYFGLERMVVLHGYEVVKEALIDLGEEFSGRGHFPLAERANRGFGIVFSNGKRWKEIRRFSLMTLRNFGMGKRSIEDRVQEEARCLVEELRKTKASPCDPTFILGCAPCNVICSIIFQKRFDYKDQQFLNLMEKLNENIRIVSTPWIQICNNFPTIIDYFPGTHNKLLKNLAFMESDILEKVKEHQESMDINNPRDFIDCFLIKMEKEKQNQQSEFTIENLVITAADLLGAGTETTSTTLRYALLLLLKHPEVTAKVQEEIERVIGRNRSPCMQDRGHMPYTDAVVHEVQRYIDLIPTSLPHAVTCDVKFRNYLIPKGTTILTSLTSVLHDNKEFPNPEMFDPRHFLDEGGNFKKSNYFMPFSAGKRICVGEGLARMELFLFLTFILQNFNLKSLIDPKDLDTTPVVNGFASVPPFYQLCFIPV

The experiment addresses Cytochrome P450 2C19 (Homo sapiens) (UniProt P33261). Description: blockers of cytochrome P450 2C19 activity – biochemical, luminescence, ADME assay, primary screen (AID 778).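 Also: plate controls were negative control wells for no effect and 2.5 mM tranylcypromine positive control for full effect.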 Conditions: CYP2C19 Supersomes, luciferin-H EGE luminescence, 30 min; at 5 µM; hits give high values.
For the compound `Cc1nnc(SCC(=O)N2CCc3ccccc3C2)s1`, the inhibition was 42.5% (inactive).

Regarding `Cc1ccccc1NC(=O)C(C)c1ccc(-c2ccccc2)c(F)c1` (stereo not drawn), the inhibition is 7.1% (inactive).

For the compound `Cc1ccc(-n2nc3c(c2NC(=O)c2ccc4c(c2)OCO4)CSC3)c(C)c1`, the inhibition was 3.6% (inactive). Consider `Cc1ccc(O)c(CNc2nc3ccccc3n2C)c1`, for which the inhibition was 39.6% (inactive). As to `O=c1[nH]c2c(c(=O)n1Cc1ccccc1)CCC2`, the inhibition is -3.7% (inactive). Consider `C=CCn1c(Cn2nnc3ccccc32)nnc1SCC(=O)N/N=C/c1cc(Br)cc(OC)c1O`, for which the inhibition was 22.7% (inactive). As for `CCCCn1nc(C(=O)N2CCc3ccccc32)c2ccccc2c1=O`, the inhibition was 69.6% (active).

As for `Cc1ccc(CNC(=O)CCNC(=O)Cn2ccc3ccccc3c2=O)cc1`, the inhibition was 17.4% (inactive). Turning to `COCCOC(=O)C1=C(C)Nc2nc(C)nn2C1c1ccccc1` (stereo not drawn), the inhibition is 17.9% (inactive).

In the case of `COc1ccc(SCc2noc(C(=O)NCC3CCCO3)c2C(=O)O)cc1` (stereo not drawn), the inhibition was 11.5% (inactive). Take `CCCC(=O)Nc1ccccc1N1CCN(C(=O)c2ccccc2)CC1`: the inhibition is 33% (inactive). On to `COc1cc(C2C(C(=O)OCCC#N)=C(C)NC3=C2S(=O)(=O)c2ccccc23)cc(OC)c1OC` (stereo not drawn), for which the inhibition is 15.8% (inactive).

As to `CCN1CCN(Cc2c(O)ccc3c(=O)c(-c4ccc(OC)c(OC)c4)c(C(F)(F)F)oc23)CC1`, the inhibition is 12% (inactive). To `O=C(CN1C(=O)NC2(CCCC2)C1=O)Nc1ccc(F)c(F)c1F` belongs 0.4% (inactive); to `COc1ccc(C2N=C(N)N=C(N)N2c2ccccc2)cc1OC` (stereo not drawn), 57.2% (active); to `Cc1cc(/C=N/n2cnnc2)c(C)n1-c1cccc(C(=O)O)c1`, 24.9% (inactive). As to `COc1ccccc1C(=O)Nc1ccc(NC(=O)c2ccco2)c(C)c1`, the inhibition is 45.5% (inactive).

Regarding `COc1ccc(-c2noc(-c3ccc(C)cc3)n2)cc1`, the inhibition is 6.2% (inactive). Consider `COc1cccc2sc(Nc3nc(C)c(C(C)=O)s3)nc12`, for which the inhibition is 12.5% (inactive). As to `O=c1c2c(nc3nc[nH]n13)CCC2`, the inhibition is -17.9% (inactive). To `COc1ccc(CCNC(=O)C2CCCN(Cc3nc(-c4cccc(Cl)c4)oc3C)C2)cc1OC` (stereo not drawn) belongs 87.1% (active). Regarding `CCCCC(=O)N/N=C(\C)CC(=O)Nc1cc(Cl)ccc1OC`, the inhibition is 6.1% (inactive).

As for `CCCCOC(=O)c1[nH]c(C)c(C(=O)OC)c1C`, the inhibition is 81.6% (active). As for `COc1ccccc1-c1cc(C(=O)N2CCCCC2)no1`, the inhibition was 52.8% (active). `CC(C)(CNC(=O)c1cc(=O)[nH]c2ccccc12)N1CCOCC1`: the inhibition is 4.2% (inactive). In the case of `COCc1cc(=O)[nH]c2cc(NC(=O)C(F)(F)F)c(C)cc12`, the inhibition was 0.8% (inactive). As to `COCCNc1nc(-n2nc(C)cc2C)nc2sc3c(c12)CCCC3`, the inhibition is -16.1% (inactive).

For the compound `CCc1nnc(NC(=O)CSc2nc3c(c(=O)n2-c2ccccc2OC)SCC3)s1`, the inhibition is 11.4% (inactive). To `Cc1noc(C)c1COC(=O)c1cc2ccccc2cc1O` belongs 89.3% (active); to `Cc1c(C(=O)N2CC(C)OC(C)C2)sc2nc(-c3ccccc3)cn12` (stereo not drawn), 3.7% (inactive). For the compound `O=C(NCCCn1ccnc1)Nc1ccc(Cl)cc1Cl`, the inhibition was 97.4% (active). The value for `Cc1ccc(OCC(=O)N/N=C/c2ccncc2)cc1` was 96.3% (active); that for `COC(=O)C1=C(C)Nc2ncnn2C1c1cccnc1` (stereo not drawn) was -0.3% (inactive); that for `O=C(Cn1c(=O)n(Cc2ccco2)c(=O)c2ccccc21)NCC1CCCO1` (stereo not drawn) was 7.3% (inactive). Take `Cc1cccc(C(=O)Nc2nnc(Cc3c[nH]c4ccccc34)s2)c1`: the inhibition is 8.7% (inactive). For `O=C(Nc1cc2ccccc2oc1=O)C1CCCCC1`, the inhibition is 0.3% (inactive). Turning to `O=C(c1ccc2c(c1)OCO2)N1CCN(C(=O)c2ccco2)CC1`, the inhibition was 17% (inactive). Consider `COC(=O)c1nc(NC(=O)c2ccccc2)n[nH]1`, for which the inhibition is 1.9% (inactive).

For the compound `CSc1ccc(S(=O)(=O)Nc2cccc(F)c2)cc1`, the inhibition is 99.4% (active). Take `CN1CCN(Cc2c(O)ccc3c2oc(=O)c2ccccc23)CC1`: the inhibition was -0.1% (inactive). To `COc1ccc(C2=NOC3(CC(=O)N(c4ccc(C)cc4)C3=O)C2)cc1` (stereo not drawn) belongs -13.3% (inactive). To `CC(=O)Nc1cccc(-c2cnc3ccccc3n2)c1` belongs 14.9% (inactive); to `Cc1cc(=O)n(C)c(=O)n1CCCNc1ccccc1`, 18.5% (inactive); to `CCn1c(SCC(=O)Nc2ccc3c(c2)OCCO3)nc2c(c1=O)SC(C)C2` (stereo not drawn), 61.9% (active). Consider `COc1ccc(Cl)cc1NC(=O)c1oc(C)nc1C`, for which the inhibition is -9% (inactive). To `CC(C)c1ccc(C(=O)NCCCc2ccccc2)cc1` belongs 14.8% (inactive); to `O=C(Nc1ncccn1)c1cccs1`, -3.9% (inactive); to `Cc1ccc(N2C(=O)CC(Sc3ncn[nH]3)C2=O)cc1` (stereo not drawn), 5.4% (inactive).

In the case of `Cc1cc(C(=O)Nc2c(C)nn(Cc3ccccc3)c2C)on1`, the inhibition was 11.7% (inactive). To `Cc1ccc(-c2csc(NC(=O)c3cccs3)n2)cc1` belongs -2.3% (inactive); to `CCCSC1=C(C#N)C(c2ccccc2C)C(C(=O)OC)C(=O)N1` (stereo not drawn), 41% (inactive). With `Cc1cc(C)c(C#N)c(SCc2ccc3c(c2)OCO3)n1`, the inhibition is 96.5% (active). To `O=C(COC(=O)CCc1c[nH]c(=O)[nH]1)Nc1ccccc1Cl` belongs -10% (inactive); to `COCCn1c(SCc2nc3cc(OC)c(OC)cc3c(=O)[nH]2)nnc1-c1ccncc1`, -13.4% (inactive).

`O=C(Cn1nnc(-c2ccccc2)n1)NCc1ccc2c(c1)OCO2`: the inhibition is 25.4% (inactive). Turning to `CCOC(=O)CN1CC23C=CC(O2)C(C(=O)Nc2ccc(F)cc2)C3C1=O` (stereo not drawn), the inhibition is 40.7% (inactive). Regarding `Cn1cnc2c1c(=O)n(Cc1c(Cl)cccc1Cl)c(=O)n2C`, the inhibition was 49.5% (inactive). For `COC(=O)N1CN(C(=O)OC)CN(C(=O)OC)C1`, the inhibition was -10.2% (inactive). Turning to `COc1ccccc1NC(=O)CN1CCN(S(=O)(=O)c2ccc(Br)cc2)CC1`, the inhibition is 34% (inactive). On to `Cc1cccc(NC(=O)c2ccc3ccccc3n2)n1`, for which the inhibition was 22.7% (inactive).

For the compound `COc1ccc(C2C3=C(OC(C)=O)c4ccccc4C3=Nc3c2c(=O)n(C)c(=O)n3C)cc1` (stereo not drawn), the inhibition is -6.9% (inactive).

With `COc1ccc(CCn2c(=N)c(C(=O)NCc3ccco3)cc3c(=O)n4cccc(C)c4nc32)cc1`, the inhibition is 25.7% (inactive). To `CC(c1ccco1)N(C(=O)c1ccc(S(=O)(=O)N2CCCCC2)cc1)c1ccccn1` (stereo not drawn) belongs 59.1% (active); to `Cc1cc(C)cc(NC(=O)N2CCC(NC(=O)c3ccc(F)cc3)CC2)c1`, -9.5% (inactive). Consider `Cc1ccsc1CNn1cnnc1SCc1ccccc1F`, for which the inhibition is 83.4% (active). With `COc1ccc(S(=O)(=O)N2CCC(C(=O)N3CCOCC3)CC2)cc1OC`, the inhibition was 7.3% (inactive).

For `Cc1nc2ccc(C(=O)O)cc2[nH]1`, the inhibition was -2.4% (inactive).

In the case of `O=C(Cn1[nH]c(=O)c2ccccc2c1=O)Nc1cccc(-c2nnc3n2CCCCC3)c1`, the inhibition is 25.7% (inactive).
